# Compound activity as filed in PubChem.
# Compounds with a hit are over-represented: about 1.4% of the library has one in this group of screens.
# GALC G270D act: A Novel Cell-Based Assay to Identify Small Molecules for B -Galactocerebrosidase; Potency, µM (doses to about 57.5 µM), actives largely listed as activators; 45,000 compounds, 0.1% hits; 145M-Twi-hGALC-G270D cells (Twitcher mouse brain line with human GALC G270D), HMU-beta-Gal fluorescence, 48 h; P54803; AID 1159614, 2016; note: nearly all actives have a fitted effect of over 65% in size
#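 Mutant human GALC (G270D), stably expressed in a Twitcher mouse brain cell line lacking endogenous GALC, is measured in live-treated cells via 6-hexadecanoylamino-4-methylumbelliferyl-β-galactoside hydrolysis (0.1 mM final, pH 5.2) with fluorescent detection.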
# PTAP-TSG101 blk: qHTS Validation Assay for Inhibitors of HIV-1 Budding by Blocking the Interaction of PTAP/TSG101: Sytravon Library Screen; Fluorescence polarization, FITC-PTAP peptide/Tsg101, 20 min; Potency, µM (highest dose often 115 µM), actives largely listed as inhibitors; 44,000 tested, under 10 active
#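 Fluorescence polarization: Tsg101 binding domain (10 uM final) in 10 mM HEPES pH 7.5, 0.15 M NaCl, 0.01% Tween 20, 3 mM EDTA, 0.1 mM TCEP; compounds pinned; FITC-PTAP peptide 50 nM final; 20 min, r.t.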
# GALK inh: qHTS Assay for Inhibitors of Human Galactokinase (GALK): NCGC Sytravon Library Screen; P51570; recombinant GALK, Kinase-Glo ATP luminescence, 1 h; Potency, µM (series often up to 57.5 µM), usual class: inhibitors; 44,000 tested, under 10 active; AID 1347072, 2019
#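 5 nM GALK with 35 µM ATP and 100 µM galactose in HEPES pH 8.0, MgCl2, NaCl, DTT, BSA; 1 h RT reaction, remaining ATP detected by Kinase-Glo Plus luminescence after 10 min; qHTS concentration series.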
# HTT prom inh: Primary qHTS for Identification of Small Molecule Inhibitors of Huntingtin Promoter Activity; HEK293 HTT promoter firefly luciferase reporter, 24 h; Potency, µM (doses to about 57.5 µM), usual class: inhibitors; 48,000 compounds, 0.93% hits; AID 1508623, 2021; note: nearly all actives have a fitted effect of over 50% in size
#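 HEK293 Fluc reporter, 2,500 cells/well, 24 h pre-culture; cpds up to 57.5 uM final, 24 h 37 degrees C; Dual-Glo, 10 min RT; normalized vehicle = 0%, zero RLU = -100%.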
# B2AR arrestin ag: qHTS assay of beta-arrestin-biased ligands of beta2-adrenergic receptor: NCGC Sytravon Library Screen; 44,000 tested, under 10 active; Potency, µM (top dose mostly 46.1 µM), most hits filed as activators; HTLA Tango cells, beta-arrestin recruitment, luciferase luminescence, 18 h
# Target sequence (P07550 whole entry, looked up): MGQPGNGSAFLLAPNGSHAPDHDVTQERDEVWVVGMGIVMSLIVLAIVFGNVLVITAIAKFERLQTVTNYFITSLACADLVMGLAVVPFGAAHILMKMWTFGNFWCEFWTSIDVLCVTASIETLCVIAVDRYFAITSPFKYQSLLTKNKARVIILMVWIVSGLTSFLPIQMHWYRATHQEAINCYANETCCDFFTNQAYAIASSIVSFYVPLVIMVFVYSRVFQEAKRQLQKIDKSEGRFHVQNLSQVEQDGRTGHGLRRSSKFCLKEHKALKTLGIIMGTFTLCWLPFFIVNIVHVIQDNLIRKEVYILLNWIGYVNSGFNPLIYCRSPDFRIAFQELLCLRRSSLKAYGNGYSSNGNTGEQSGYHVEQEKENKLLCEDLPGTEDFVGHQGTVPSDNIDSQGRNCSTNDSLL
#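 Tango cell line, 1% FBS DMEM; cpd titration up to 46 microM; 18 hr, 37 degrees C, 5% CO2. Luciferin/ATP substrate mix added, 15 min RT, luminescence. %Activity, CRC fitting, curve-class categorization.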
# HTT-AS act: Primary qHTS for Identification of Small Molecule Activators of Huntingtin-Antisense Promoter Activity; Potency, µM (titrated, usually from 57.5 µM), most hits filed as activators; 48,000 compounds, 0.24% hits; AID 1508624, 2021; HEK293 HTT-AS promoter firefly luciferase reporter, 24 h; response scale: percent change from vehicle, -100% = no light; note: nearly all actives have a fitted effect of over 55% in size
#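 Firefly luciferase signal from promoter-reporter HEK293 cells was scaled between vehicle (0%) and zero RLU (-100%). Compounds were tested at final concentrations of up to 57.5 uM over 24 h at 37 degrees C. PTC124 at 50 uM final served as control inhibitor.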
# Hits are given with their value; – = inactive; ? = inconclusive; · = no result shown. Calls come from the whole dose curve; as a rule, active = well fitted curve in the direction sought with a large enough effect; inconclusive = small, poorly fitted or top-dose-only effect, or another doubt; inactive = no such curve, though single readings can be large; an effect the other way counts as inactive or inconclusive.
SMILES,GALC G270D act,PTAP-TSG101 blk,GALK inh,HTT prom inh,B2AR arrestin ag,HTT-AS act
COc1ccc(CNC(=O)C2=C(C)C(=O)OC23CCCCC3)cc1OC,–,–,–,–,–,–
OCCN(CCO)c1ncnc2c1cnn2-c1ccc(F)cc1,–,–,–,–,–,7.9µM
O=C(Nc1ccc(Br)cc1)c1ccc(F)c(S(=O)(=O)N2CCCc3ccccc32)c1,–,–,–,2.2µM,–,–
COc1ccc(CNc2cc(-c3ccc(OC)cc3)nc3nncn23)cc1,–,–,–,?,–,–
Cc1ccc(C)c(N2CCN(C(=O)CCc3nnc4n(CC(C)C)c(=O)c5ccccc5n34)CC2)c1,–,–,–,–,–,–
Cc1cc(NS(=O)(=O)c2ccc(NC(=O)COc3cc(C)c(Br)cc3C(C)C)cc2)no1,–,–,–,–,–,–
COc1ccc(-c2nc3ccccc3s2)cc1NC(=O)c1ccccc1F,–,–,–,–,–,–
O=C(CCCc1nc(-c2ccc(Cl)cc2)no1)NCc1ccco1,–,–,–,?,–,–
CCOC(=O)c1ccc(NS(=O)(=O)c2cc(Br)cc3c2N(C(C)=O)C(C)C3)cc1 (stereo unspecified),–,–,–,16µM,–,–
CCOC(=O)c1ccc(N2C(=O)c3n[nH]c(-c4ccco4)c3C2c2ccc(F)cc2)cc1 (stereo unspecified),–,–,–,?,–,–
COc1ccc(C(=O)Nc2nnc(C)s2)cc1,–,–,–,–,–,?
Cc1ccc(O)c(NC(=O)c2ccc(Br)c(S(=O)(=O)N3CCCCC3)c2)c1,–,–,–,20µM,–,–
Cc1ccc(-n2ncc3c(N(CCO)Cc4ccccc4)ncnc32)cc1,–,–,–,–,–,?
Cc1ccc(-c2cn(-c3ccc(Cl)cc3)c(S(=O)(=O)CC(=O)Nc3ccccc3)n2)cc1,–,–,–,–,–,?
CCOC(=O)c1cnc2ccc(C)cc2c1Nc1ccc(N(CC)CC)cc1,–,–,?,25.1µM,–,–
Cc1nn(-c2ccccc2)c2c1N(CCCC(=O)NCc1ccccc1)C(=O)CS2,–,–,–,?,–,–
CCN(C(=O)CSc1nc(-c2ccccc2)no1)c1cccc(C)c1,–,–,–,3.2µM,–,–
CCOC(=O)c1cc(-c2ccccc2)n(CCC(=O)Nc2ccc(Cl)c(C(F)(F)F)c2)c1C,–,–,–,22.4µM,–,–
CC(=O)N1c2c(cc(Br)cc2S(=O)(=O)Nc2ccccc2C)CC1C (stereo unspecified),–,–,–,–,–,–
Cc1cccc(-c2nc(C(N)=O)c3c(n2)n(-c2ccc4c(c2)OCO4)c(=O)n3C)c1,–,–,–,–,–,–
Cc1cc(F)ccc1NC(=O)c1csc2c1CCC(C)C2 (stereo unspecified),–,–,–,–,–,3.16µM
Cc1noc(/C=C/c2ccco2)c1S(=O)(=O)N1CCC(C(=O)Nc2ccc(F)c(Cl)c2)CC1,–,–,–,32µM,–,–
COc1cn(CC(=O)Nc2cc(C)cc(C)c2)c(CN2CCCCC2)cc1=O,–,–,–,–,–,–
CCC1=C(c2ccc(C)cc2)S(=O)(=O)N=C1N1CCC(C(=O)NCCc2ccc(Cl)cc2)CC1,–,–,–,20µM,–,–
CCOC(=O)c1ccc(N2C(=O)c3n[nH]c(-c4ccco4)c3C2c2ccc(OCC)cc2)cc1 (stereo unspecified),–,–,–,20µM,–,–
SMILES,GALC G270D act,PTAP-TSG101 blk,GALK inh,HTT prom inh,B2AR arrestin ag,HTT-AS act
Cc1cc(NC(=O)c2cc(-c3cccc(Cl)c3)on2)nn1Cc1ccc(Cl)cc1,–,–,–,1.58µM,–,–
O=C(Nc1ccc(Br)cc1)c1cccc(S(=O)(=O)N2CCc3ccccc32)c1,–,–,–,25µM,–,–
CCC(C(=O)NCc1ccccc1OC)n1nc(C)n2c(cc3sccc32)c1=O (stereo unspecified),–,–,–,–,–,–
COc1ccccc1C(=O)Nc1onc2c1CCCC2,–,–,–,–,–,–
Cc1cc(C(=O)C(=O)Nc2nnc(C(C)C)s2)c(C)n1-c1ccccc1,–,–,–,6.3µM,–,–
COc1ccc(CNC(=O)Cn2c(=O)oc3cc(S(=O)(=O)N4CCC(C)CC4)ccc32)cc1,–,–,–,?,–,–
COc1cccc(NC(=O)CSc2nnc(COc3ccc(Cl)cc3)o2)c1,·,–,–,·,–,·
COc1ccccc1Nc1nn2c(=O)c3ccc(C(=O)NCCC4=CCCCC4)cc3nc2s1,–,–,–,10µM,–,–
COc1ccc(-c2nc3ccccc3s2)cc1NC(C)=O,–,–,–,–,–,1.41µM
Cc1nn(-c2ccccc2)c2c1N(CCCC(=O)NCc1ccc(OC(C)C)cc1)C(=O)CS2,–,–,–,14µM,–,–
CCOc1cc(Cl)c(S(=O)(=O)n2cc(C)nc2CC)cc1Cl,–,–,–,16µM,–,–
Cc1ccc2nc(-c3ccc(Cl)s3)c(Nc3ccc4c(c3)OCCO4)n2c1,–,–,–,–,–,4.47µM
COc1ccccc1Nc1nn2c(=O)c3ccc(C(=O)NCCc4ccccc4)cc3nc2s1,–,–,–,7.1µM,–,–
CCc1nnc(NC(=O)C(=O)c2cc(C)n(-c3ccccc3)c2C)s1,–,–,–,?,–,–
CC(C)c1ccc(NC(=O)c2ccc(F)c(S(=O)(=O)N3CCCCCC3)c2)cc1,–,–,–,?,–,–
Cc1ccc(-n2cc(-c3ccccc3)nc2S(=O)(=O)CC(=O)Nc2ccc(F)cc2)cc1,–,–,–,–,–,3.16µM
CCc1ccc(CNC(=O)C2CCN(c3nnc(-n4c(C)ccc4C)s3)CC2)cc1,–,–,–,?,–,–
CCn1c2c(c(=O)n3ncc(C(=O)N4CCN(c5ccc(C(C)=O)cc5)CC4)c13)CN(Cc1ccc(OC)cc1)CC2,–,–,–,?,–,–
CC(=O)N1CCCC1c1nc2ccccc2n1Cc1ccccc1 (stereo unspecified),–,–,–,–,–,–
O=C(Nc1cc(Cl)cc(Cl)c1)c1ccc(F)c(S(=O)(=O)N2CCc3ccccc32)c1,–,–,–,?,–,–
CCOC(=O)c1c(C)n(-c2ccccc2)c2ccc(OC(=O)c3ccccc3)cc12,–,–,–,20µM,–,–
